Screening data: PubChem BioAssay, Center for Chemical Genomics, University of Michigan
This is one part of a sample in which hits are shown more often than they occur.
Dicer processing = human Dicer pre-microRNA cleavage inhibition; Q9UPY3; cat-ELCCA pre-miR-21 Dicer processing, chemiluminescence; active compounds read high; z-score at 25 µM; 47,000 compounds, 6% hits; AID 1347074; in the data active = z-score above about 3, passing the limit was not always enough;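 also: plate controls were vehicle for no effect and no enzyme for full effect; higher signal means more uncleaved substrate so more Dicer inhibition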
The depositor's hits bear a star; ! = not active in a repeat.

SMILES	Dicer processing
CCOC(=O)C1=C(C)NC2=C(C(=O)CC(c3cccs3)C2)C1c1ccc(F)cc1 (centres undefined)	-0.12
CCSCCOC(=O)C1=C(C)NC2=C(C(=O)CCC2)C1c1cccc(Oc2ccccc2)c1 (centres undefined)	6*
O=C(c1ccccc1)c1cc(Cl)ccc1NC(=S)Nc1ccc(F)cc1	-0.55
COc1cc(C2N=C(N)Nc3nc4ccccc4n32)ccc1O (centres undefined)	5.9*
Cn1cccc1CNCc1cccnc1	1.6
Cc1c2c(=O)n(-c3nc4ccccc4s3)nc-2cc(O)n1CCc1c[nH]c2ccccc12	1.5
CC1(C)CSC(=NC2CCCCC2)N1	3.2*
CC(C)CCSc1nc(N2CCCC2)c2c(c1C#N)CC(C)(C)OC2	3.1*
N#Cc1c(-c2ccccc2)n2c(-c3ccccc3)nn(-c3ccccc3)c2nc1=O	-0.57
Cc1ccc2oc(-c3ccc(N)cc3O)nc2c1	0.56
Cn1c(=O)c2c(-c3ccccc3)n(CCCO)cc2n(C)c1=O	5.8*
CCOC(=O)CSc1nc(C2CC2)cc(-c2ccccc2)c1C#N	3.7*
CC(C)(C)c1ccc(OC(=O)c2ccco2)cc1	0.7
CCCc1ccc(S(=O)(=O)C[N+](=O)[O-])cc1	1.3
CC1=NNC(=O)C1Oc1ccc(Cl)cc1Cl (centres undefined)	-6.8
CC1=C(C(=O)OCC(C)C)C(c2ccc(O)cc2)C2=C(CC(c3cccs3)CC2=O)N1 (centres undefined)	1.6
Oc1ccccc1C1=NN2C(C1)c1ccccc1OC2c1cccs1 (centres undefined)	6.8
C/C(=N\Nc1nc(-c2ccccc2)cs1)c1ccc(C)nc1	-0.19
CC1CCN(Cc2c(O)ccc3ccccc23)CC1	1.6
CC1(C)NC(=O)N(Cc2ccccc2)C1=O	-0.41
CCOC(=O)N1CCc2c(sc3c2C(=O)NC(c2cccc(Cl)c2)N3)C1 (centres undefined)	-1.3
Cc1c(-c2ccccc2)oc2ccccc2c1=O	-0.55
O=C1CN(C(=O)OCc2ccccc2)CCN1	0.57
O=C1CSC(c2ccc(Cl)c(Cl)c2)N1c1ccc(F)cc1 (centres undefined)	-0.36
C=CCOc1ccc(/C(O)=C2/C(=O)C(=O)N(CC3CCCO3)C23C(=O)N(C)c2ccccc23)cc1C (centres undefined)	5.2*
SMILES	Dicer processing
O=C(CSc1ncn[nH]1)Nc1ccc(F)cc1	-0.99
Cc1cc(C)cc(NC(=O)c2cc3n(n2)C(C(F)(F)F)CC(c2ccco2)N3)c1 (centres undefined)	1.7
COCCCNC(=O)Cn1cnc2c1c(=O)n(C)c(=O)n2C	1.6
Cn1cnc([N+](=O)[O-])c1NC1Cc2ccccc2C1	-0.87
Nc1ccc2nc(CCCc3nc4ccccc4s3)[nH]c2c1	-1.4
CCCCN(CC)c1nc(C)nc2c1c(C)cn2-c1c(C)cc(C)cc1C	-1.4
Cc1c(CN(C)C(=O)CSc2nc3c(c(C(F)(F)F)n2)CCc2ccccc2-3)cnn1C	2
O=C(CSc1nc(-c2cccs2)cc(C(F)(F)F)n1)NCc1ccco1	0.51
Cc1nc2ncccn2c1-c1csc(Nc2ccc(O)cc2)n1	9.1
CCOc1ccc(-c2n[nH]c(C)c2Oc2ccc(F)cc2)c(O)c1	2.3
O=C1CCCCC1C1(O)C(=O)Nc2ccc(Br)cc21 (centres undefined)	-2.1
O=C1Nc2ccc(S(=O)(=O)Nc3ccc(O)c(-c4c(O)ccc5ccccc45)c3)c3cccc1c23	11
Cc1cccc(Nc2ncncc2C#N)c1C	3.7*
COc1ccc2[nH]c(=O)c(-c3ccccc3)c(O)c2c1	0.63
CC(C)c1ccc(C(=O)CC2(O)C(=O)Nc3ccc(Cl)cc32)cc1 (centres undefined)	6.9
CC(C)Cc1nc(SCC(=O)c2ccccc2)n[nH]1	-0.18
COc1ccc(Nc2nnc3c4ccccc4c4ccccc4c3n2)cc1	-0.71
O=C1C2C(c3ccccc3)OC3(C(=O)c4ccccc4C3=O)C2C(=O)N1c1cccc(F)c1 (centres undefined)	1.1
NNC(=O)OC12CC3CC(CC(C3)C1)C2	-0.77
N#Cc1cnn(-c2ccc(Cl)cc2Cl)c1N	-0.38
Cc1cc(C)c(S(=O)(=O)Nc2cccc3cccnc23)c(C)c1	4.5*
CCC(Nc1n[nH]c(=O)[nH]c1=O)C(=O)OC (centres undefined)	3.2*
COc1cc(C2CC(=O)NC(SCc3ccccc3)=C2C#N)cc(Br)c1O (centres undefined)	0.57
CCN(C(=O)c1cnc(Oc2ccccc2)cc1C(F)(F)F)c1ccc(Cl)cc1	-1.8
O=C(CN1C(=O)NC2NC(=O)NC21)NC1CCCCC1 (centres undefined)	3.2*
SMILES	Dicer processing
Cc1nc(-c2cccnc2)nc(N2CCCN(c3ncc(C(F)(F)F)cc3Cl)CC2)c1Cl	-1.4
Cc1ccc(-c2nn(-c3ccccc3)cc2C2CC(c3cccs3)=NN2S(C)(=O)=O)cc1 (centres undefined)	-1.1
CC1=C(C(=O)OCCOc2ccccc2)C(c2coc3ccccc3c2=O)C2=C(CC(C)(C)CC2=O)N1 (centres undefined)	3.4*
O=c1[nH]nc(Sc2ncc([N+](=O)[O-])s2)n1Cc1ccccc1	-0.2
O=c1c2ccccc2cnn1-c1ccc(F)cc1	0.98
Nc1nonc1C(=O)NCCNC(=O)c1ccccc1Br	0.15
C/C(=N\Nc1nc(C(C)(C)C)cs1)c1ccc(Br)cc1	-2.8
